Reference: PubChem BioAssay AID686999 (Broad Institute, 2013)
Potency and affinity values are given separately. Records with an inconclusive call do not appear. Activity calls are given as the source filed them.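 The calls were made as follows: active = active in every separate test run, each with half-maximal potency at or under twice its top valid dose; inconclusive = the separate test runs give conflicting calls; inactive = inactive in every test run, including signal rising instead.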

Experiment: Cryptococcus growth inhibition by alamar blue – cell lysis, cherry-picks, replicate tests, mechanism study for C. neoformans antifungal project, dose response (AID 686999)
Conditions: 72 h; series mostly up to 35 µM

outcome, inactive:
COC(=O)C1=C(C)N(Cc2ccc(Cl)cc2)C(=S)NC1c1cccc(Cl)c1 (stereo unspecified)
CCc1ccc(C(C)NC(=S)NCc2ccc(F)cc2)cc1 (stereo unspecified)
CO[C@H]1CN(C)C(=O)c2cc(NC(=O)C3CC3)ccc2OC[C@@H](C)N(Cc2cncnc2)C[C@H]1C
Cc1ccc(C)c(NC(=O)C2(C)CCCN2C(=O)C(C)C)c1 (stereo unspecified)
COc1ccccc1CNC(=S)NCc1ccc(Cl)cc1
CCc1ccc(C(=O)NC(=S)NCc2cccnc2)cc1
Cc1cc(C)c2nc(N3CCN(C(=O)c4cccs4)CC3)sc2c1
COC(=O)C1=C(C)N(CC(C)C)C(=S)NC1c1cccc(F)c1 (stereo unspecified)
Fc1ccccc1NC(=S)NCCc1cccc(Cl)c1
O=C(NCCN1CCCCC1)[C@H]1N[C@H]2c3ccc(-c4ccncc4)c(=O)n3C[C@H]2[C@@H]1CO
O=C(NC(=S)Nc1ccccc1N1CCCC1)c1ccc([N+](=O)[O-])cc1
COCCN1C(=S)N[C@@H](c2ccccc2)C(C(=O)OC)=C1C
Cc1cc(C(=O)NC(=S)Nc2ccccc2N2CCOCC2)ccc1[N+](=O)[O-]
COc1ccccc1NC(=S)NCc1ccccc1Cl
COC(=O)C1=C(C)N(Cc2ccc(F)cc2)C(=S)NC1c1ccccc1 (stereo unspecified)
CCCCN1C(=S)NC[C@@H]1Cc1ccccc1
O=C(Cc1ccccc1)N[C@H]1C=C[C@@H](CC(=O)N2CCOCC2)O[C@@H]1CO
Cc1cc(Cl)ccc1NC(=S)NCc1ccc(F)cc1
CCCCNC(=S)N/N=C/c1ccc(C#N)cc1
O=C(NC(=S)Nc1ccccc1N1CCCC1)c1ccccc1[N+](=O)[O-]
COc1ccccc1NC(=S)NCc1ccc(Cl)cc1
